{"source": "PubChem BioAssay (NCATS)", "note": "Records with an inconclusive call do not appear. Activity calls are given as the source filed them. Calls follow the shape of the dose curve; as a rule, active = well fitted cell-killing curve with a large enough effect; inconclusive = small, poorly fitted or top-dose-only effect, or effect the other way; inactive = no such curve, though single readings can be large or run the other way. Positions of bridges follow the written chain, without caps; N, C: chain ends. Non-standard residues stand in square brackets, D forms with d. Residues, ends and D or L forms follow the SMILES beside them. ξ: configuration not given here. *: point of attachment. Octanoyl(6-Me) = CCC(C)CCCCC(=O)*; ξThr(3R) = C[C@@H](O)C(N)C(=O)O; dDab = NCC[C@@H](N)C(=O)O; Dab = NCC[C@H](N)C(=O)O; Cbz = O=C(OCc1ccccc1)*", "data": [{"assay": "Quantitative High-Throughput drug screen in 47 multiple myeloma cell lines against the NCATS MIPE library collection: PCM6_Riken cell viability assay (AID 1919870); also: nearly all actives have a fitted effect of over 30% in size; also: potency is read from the fitted curve at half-maximal effect", "conditions": "CellTiter-Glo ATP, 48 h; series mostly up to 45.8 µM", "summary_of_the_method": "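ATP-based luminescence (CellTiter-Glo, 5 min RT incubation) quantified surviving cells following two days' treatment with MIPE 4.0 agents at 37 °C, 5% CO2.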", "values": [{"smiles": "CC(=O)[C@]1(O)Cc2c(O)c3c(c(O)c2[C@@H](O[C@H]2C[C@H](N)[C@@H](O)[C@H](C)O2)C1)C(=O)c1ccccc1C3=O", "Potency": "187 nM (active)"}, {"smiles": "CCC(C)CCCCC(=O)N[C@@H](CCN)C(=O)NC(C(=O)N[C@H](CCN)C(=O)N[C@@H]1CCNC(=O)C([C@@H](C)O)NC(=O)[C@@H](CCN)NC(=O)[C@@H](CCN)NC(=O)[C@@H](CC(C)C)NC(=O)[C@H](Cc2ccccc2)NC(=O)[C@H](CCN)NC1=O)[C@@H](C)O", "note": "(stereo partly drawn) ({Octanoyl(6-Me)}-[Dab][ξThr(3R)][dDab][dDab][Dab]F[dL][dDab][dDab][ξThr(3R)]; lactam 4-C)", "Potency": "inactive"}, {"smiles": "CC(C)NC[C@@H](C(=O)N1CCN(c2ncnc3c2[C@H](C)C[C@H]3O)CC1)c1ccc(Cl)cc1", "Potency": "1320 nM (active)"}, {"smiles": "CN(C)c1ccc2cc(C(=O)N[C@@H](CCCN=C(N)CCl)C(=O)NCc3ccccc3)ccc2c1", "Potency": "4180 nM (active)"}, {"smiles": "COc1cc(C(C)C)c(Oc2cnc(NC(CO)CO)nc2N)cc1I", "Potency": "inactive"}, {"smiles": "CC(C)C[C@@H](C=O)NC(=O)[C@H](CC(C)C)NC(=O)[C@H](CC(C)C)NC(=O)OCc1ccccc1", "note": "(Cbz-Leu-Leu-Leu-aldehyde)", "Potency": "332 nM (active)"}, {"smiles": "CC(=O)O[C@]1(C(C)=O)CC[C@H]2[C@@H]3C=C(C)C4=CC(=O)CC[C@]4(C)[C@@H]3CC[C@@]21C", "Potency": "6620 nM (active)"}, {"smiles": "CCOC(=O)[C@@H](N)Cc1ccc(-c2cc(O[C@H](c3ccc(Cl)cc3-n3ccc(C)n3)C(F)(F)F)nc(N)n2)cc1", "Potency": "18700 nM (active)"}, {"smiles": "CC(C)C[C@H](NC(=O)CNC(=O)c1cc(Cl)ccc1Cl)B1OC(=O)CC(CC(=O)O)(C(=O)O)O1", "note": "(some centres undefined)", "Potency": "46.9 nM (active)"}, {"smiles": "C[C@H](NCc1ccc2c(c1)nc(NC(=O)c1ccc(-c3cn[nH]c3)s1)n2CCc1ccccc1)C(C)(C)C", "Potency": "418 nM (active)"}, {"smiles": "CC(C)(O)[C@H]1CC[C@@](C)([C@H]2[C@@H](O)C[C@@]3(C)[C@@H]4C[C@H](O[C@@H]5O[C@H](CO)[C@@H](O)[C@H](O)[C@@H]5O)[C@H]5C(C)(C)[C@@H](O[C@@H]6OC[C@@H](O)[C@H](O)[C@@H]6O)CC[C@@]56C[C@@]46CC[C@]23C)O1", "Potency": "inactive"}, {"smiles": "O=C(O)C=Cc1ccc(Cn2ccnc2)cc1", "Potency": "inactive"}, {"smiles": "COc1cc(OC)cc(-c2ccc3ncc4ccc(=O)n(-c5ccc(N6CCNCC6)c(C(F)(F)F)c5)c4c3c2)c1", "Potency": "3720 nM (active)"}, {"smiles": "O=C(O)CCCCCC(=O)NN=C1CCCC1", "Potency": "inactive"}, {"smiles": "O=C(O)C(=O)Nc1cccc(C2=NN=N[N]2)c1", "Potency": "inactive"}, {"smiles": "CNC(=O)c1ccc(Nc2cc(Nc3ccccc3S(=O)(=O)C(C)C)c3cc[nH]c3n2)nc1", "Potency": "1180 nM (active)"}, {"smiles": "O=C1c2c(O)cccc2[C@@H]([C@@H]2O[C@H](CO)[C@@H](O)[C@H](O)[C@H]2O)c2cc(CO)cc(O)c21", "Potency": "inactive"}, {"smiles": "COc1cc2c(Nc3ccc(Cl)c(Cl)c3F)ncnc2cc1OCC1C[C@@H]2CN(C)C[C@H]2C1", "Potency": "1320 nM (active)"}, {"smiles": "OC[C@H]1OC(O)C[C@@H](O)[C@H]1O", "note": "(some centres undefined)", "Potency": "inactive"}, {"smiles": "CCOc1cc2c(c(F)c1OCC)C(=N)N(CC(=O)c1cc(N3CCOCC3)c(OC)c(C(C)(C)C)c1)C2", "Potency": "7430 nM (active)"}, {"smiles": "Cc1cnc(Nc2ccc(N3CCN(C)CC3)cc2)nc1Nc1cccc(S(=O)(=O)NC(C)(C)C)c1", "Potency": "3720 nM (active)"}, {"smiles": "CC(=O)C1=C(O)C=C2Oc3c(C(C)=O)c(O)c(C)c(O)c3C2(C)C1=O", "note": "(centres undefined)", "Potency": "inactive"}, {"smiles": "COC[C@H](NC(=O)c1cnc(C)s1)C(=O)N[C@@H](COC)C(=O)N[C@@H](Cc1ccccc1)C(=O)[C@@]1(C)CO1", "Potency": "187 nM (active)"}, {"smiles": "CC[C@H]1OC(=O)[C@H](C)[C@@H](O[C@H]2C[C@@](C)(OC)[C@@H](O)[C@H](C)O2)[C@H](C)[C@@H](O[C@@H]2O[C@@H](C)C[C@H](N(C)C)[C@@H]2O)[C@](C)(O)C[C@@H](C)C(=O)[C@H](C)[C@@H](O)[C@]1(C)O", "Potency": "inactive"}, {"smiles": "NC(=O)c1ncn([C@@H]2O[C@H](CO)[C@@H](O)[C@@H]2O)c1N", "Potency": "inactive"}, {"smiles": "CC(C)OC(=O)[C@H](C)N[P@](=O)(OC[C@H]1O[C@@H](n2ccc(=O)[nH]c2=O)[C@](C)(F)[C@H]1O)Oc1ccccc1", "Potency": "inactive"}, {"smiles": "Cc1onc(-c2ccccc2)c1C(=O)N[C@@H]1C(=O)N2[C@@H](C(=O)O)C(C)(C)S[C@@H]12", "Potency": "inactive"}, {"smiles": "OCc1ccccc1O[C@@H]1O[C@H](CO)[C@H](O)[C@H](O)[C@H]1O", "Potency": "inactive"}, {"smiles": "COc1ccc(C(C)=O)c(O)c1", "Potency": "inactive"}, {"smiles": "Nc1nc(=O)n([C@H]2C[C@H](O)[C@@H](CO)O2)cc1F", "Potency": "59 nM (active)"}, {"smiles": "CC(=O)N[C@H]1[C@@H]([C@H](O)[C@H](O)CO)OC(C(=O)O)=C[C@@H]1N=C(N)N", "Potency": "inactive"}, {"smiles": "Cc1cncc2cccc(S(=O)(=O)N3CCCN(C(=O)CN)C[C@@H]3C)c12", "Potency": "20900 nM (active)"}, {"smiles": "CC(=O)OCC(=O)[C@@]1(O)CC[C@H]2[C@@H]3CCC4=CC(=O)CC[C@]4(C)[C@@H]3C(=O)C[C@@]21C", "Potency": "inactive"}, {"smiles": "C=CC1=C(C(=O)O)N2C(=O)[C@@H](NC(=O)C(=NO)c3csc(N)n3)[C@H]2SC1", "Potency": "11800 nM (active)"}, {"smiles": "CN(C)CC(=O)N1CCC(c2ccc(NC(=O)c3ncc(C#N)[nH]3)c(C3=CCCCC3)c2)CC1", "Potency": "14800 nM (active)"}, {"smiles": "C[C@]12CCC(=O)C=C1[C@@H]1CC1[C@H]1[C@H]3[C@@H]4C[C@H]4[C@@]4(CCC(=O)O4)[C@@]3(C)CC[C@H]12", "note": "(some centres undefined)", "Potency": "inactive"}, {"smiles": "Cn1cc(-c2ccc3ncc(Cc4ccc5ncccc5c4)n3n2)cn1", "Potency": "13200 nM (active)"}, {"smiles": "C=C1CCC2[C@](C)(CO)C(O)CC[C@]2(C)C1CC=C1C(=O)OCC1O", "note": "(some centres undefined)", "Potency": "inactive"}, {"smiles": "Cc1ncc(-c2ccnc(Nc3ccc(S(C)(=O)=O)cc3)n2)n1C(C)C", "Potency": "743 nM (active)"}]}]}
